Active and inactive are the calls of the source. The rule behind the calls is not given here.
Test system: HIV-1 nucleocapsid protein NCp7 (binding to TG oligonucleotide)
Test: HIV Nucleocapsid (AID 346);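 note: potency is for inhibitors that block NC binding and lower polarization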
Conditions: HIV-1 NC / fluorescein-TGTGTGTG probe, fluorescence polarization
Summary of the method: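 Fluorescence polarization binding of 100 nM HIV-1 NC to 10 nM fluorescein-labelled TG4xF oligonucleotide. Buffer was Hepes pH 7.5 with 250mM NaCl, 1uM ZnCl2, TCEP and 2-mercaptoethanol. Compounds were incubated 1 hr at room temperature before the read.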
Potency is the fitted concentration of half-maximal effect.

SMILES	Potency
COc1ccccc1CN1CCC2(CC1)CCN(S(=O)(=O)c1ccccc1)CC2	> 20 µM (inactive)
COc1cccc(-c2nc(NC3CC3)c3ccccc3n2)c1	> 20 µM (inactive)
COC(=O)N1CCC2(CCN(C(=O)NC(C)C)CC2)CC1	> 20 µM (inactive)
Cc1nc2cnc(N(C)C)nc2n(C)c1=O	> 20 µM (inactive)
O=S(=O)(c1ccccc1)N1CCC2(CC1)CN(c1ccncc1)C2	> 20 µM (inactive)
COc1ccc(-c2nc3cnc(N(C)C)nc3n(Cc3cccs3)c2=O)cc1	> 20 µM (inactive)
O=S(=O)(c1ccccc1)N1CCC2(CCCN(Cc3cc(C(F)(F)F)cc(C(F)(F)F)c3)C2)CC1	> 20 µM (inactive)
COc1ccc(C(=O)N2CCC3(CCCN(c4ccccn4)C3)CC2)cc1	> 20 µM (inactive)
COCC(=O)N1CCC2(CC1)CCN(c1ccc(-c3ccccc3)cc1)CC2	> 20 µM (inactive)
CN1CCN(c2ncc3nc(-c4ccc(Cl)cc4)c(=O)n(-c4ccccc4)c3n2)CC1	> 20 µM (inactive)
CN(C)c1ccc(-c2nc(N(C)Cc3ccco3)c3ccccc3n2)cc1	> 20 µM (inactive)
Clc1ccccc1-c1ccc2ncnc(NC3CCNCC3)c2c1	> 20 µM (inactive)
COc1cccc(Nc2ncc3nc(C)c(=O)n(C)c3n2)c1	> 20 µM (inactive)
FC(F)(F)c1ccccc1-c1ccc2ncnc(N3CCOCC3)c2c1	> 20 µM (inactive)
COc1cccc(Cn2c(=O)c(CCc3ccccc3)nc3cnc(N(C)C)nc32)c1	> 4 µM (inactive)
CNc1ncnc2ccc(-c3ccccc3OC)cc12	> 20 µM (inactive)
CN(C)c1ncnc2ccc(-c3cccnc3)cc12	> 20 µM (inactive)
COc1ccc(-n2c(=O)c(-c3ccccc3)nc3cncnc32)cc1	> 20 µM (inactive)
O=c1c(-c2ccc(F)cc2)nc2cncnc2n1-c1ccccc1	> 20 µM (inactive)
COc1cccc(Cn2c(=O)c(-c3cn(C)c4ccccc34)nc3cnc(N4CCOCC4)nc32)c1	> 20 µM (inactive)

SMILES	Potency
COCCn1c(=O)c(-c2cn(C)c3ccccc23)nc2cnc(Oc3ccccc3)nc21	> 20 µM (inactive)
COCCn1c(=O)c(-c2cccc(F)c2)nc2cncnc21	> 20 µM (inactive)
COCCn1c(=O)c(-c2ccc(OC)cc2)nc2cnc(OCc3ccccc3)nc21	> 20 µM (inactive)
Cc1nc2cnc(N3CCN(C)CC3)nc2n(Cc2cccs2)c1=O	> 20 µM (inactive)
CC(C)CN1CCCC2(CCN(C(=O)c3cc(C(F)(F)F)cc(C(F)(F)F)c3)CC2)C1	> 20 µM (inactive)
COc1cccc(-c2ccc3ncnc(NCc4ccccc4)c3c2)c1	> 20 µM (inactive)
c1csc(CNc2ccnc(-c3ccoc3)n2)c1	> 20 µM (inactive)
COCCn1c(=O)cnc2cnc(N(C)C)nc21	> 20 µM (inactive)
COCC(=O)N1CCC2(CC1)CN(C(c1ccccc1)c1ccccc1)C2	> 20 µM (inactive)
CC(=O)N1CCC2(CCN(Cc3ccccc3)CC2)CC1	> 20 µM (inactive)
COCCn1c(=O)c(-c2ccc(Cl)cc2)nc2cnc(OC)nc21	> 20 µM (inactive)
COc1ccccc1CNc1ncncc1-c1ccccc1Cl	> 20 µM (inactive)
COc1ccccc1-c1cc(Nc2ccn[nH]2)ncn1	> 20 µM (inactive)
CC(C)NC(=O)N1CC[C@@]2(CCCN(C(=O)c3ccncc3)C2)C1	> 20 µM (inactive)
COc1ccccc1CNc1ncncc1-c1cccc(NS(C)(=O)=O)c1	> 20 µM (inactive)
CC(=O)N1CCC2(CCCN(Cc3ccc(C#N)cc3)C2)CC1	> 20 µM (inactive)
CN1CCN(c2ncncc2-c2cccnc2)CC1	> 20 µM (inactive)
O=C(c1ccco1)N1CCC2(CCN(Cc3ccncc3)CC2)CC1	> 20 µM (inactive)
COc1ccc(NC(=O)N2CC3(CCN(C(=O)c4csnn4)CC3)C2)cc1	> 20 µM (inactive)
O=c1c(-c2ccccc2)nc2cnc(N3CCOCC3)nc2n1-c1ccccc1	> 20 µM (inactive)
